Source: PubChem BioAssay AID1159580 (chemical genetic matrix, 2015)
Out of some 5,500 compounds screened, about 2,000 (36%) were called active. Another 18% or so got no clear call; they are omitted. Some of the results follow. Values without a mark were called inactive. Cut-off read from the data, not from the text of the source: active = normalized growth mostly below about 0.91 (no sharp cut-off); inconclusive = no clear call, values can overlap the other calls; inactive = mostly above about 0.92.

Test: chemical genetic growth profiling, strain panel (AID 1159580);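 note: tested at 20 µM; growth read once vehicle control cultures reached saturation at 30 °C; 1 = growth at the plate median or of vehicle wells; lower values mean less growth of the strain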
Details: growth OD

## CC(=O)[C@H]1CCC2C3CC=C4C[C@@H](O)CC[C@]4(C)C3CC[C@@]21C (stereo partly specified)
S. cerevisiae deletion strains, locus YKL009W, strain mrt4, stronger effect = lower value
  normalized growth: 0.856 (active)
S. cerevisiae deletion strains, locus YKL068W, stronger effect = lower value
  normalized growth: 1.01
S. cerevisiae deletion strains, locus YKL085W, strain MDH1 (second series), stronger effect = lower value
  normalized growth: 0.982
S. cerevisiae deletion strains, locus YKL085W, strain MDH1, stronger effect = lower value
  normalized growth: 0.982
S. cerevisiae deletion strains, locus YKL160W, strain elf1, stronger effect = lower value
  normalized growth: 0.944
S. cerevisiae deletion strains, locus YKL190W, strain CNB1, stronger effect = lower value
  normalized growth: 0.97
S. cerevisiae deletion strains, locus YKR001C, strain vps1, stronger effect = lower value
  normalized growth: 0.991
S. cerevisiae deletion strains, locus YKR026C, strain gcn3, stronger effect = lower value
  normalized growth: 1.01
S. cerevisiae deletion strains, locus YKR091W, strain srl3, stronger effect = lower value
  normalized growth: 1.01
S. cerevisiae deletion strains, locus YLL001W, strain dnm1, stronger effect = lower value
  normalized growth: 0.928
S. cerevisiae deletion strains, locus YLL026W, stronger effect = lower value
  normalized growth: 0.912 (active)
S. cerevisiae deletion strains, locus YLL041C, strain sdh2, stronger effect = lower value
  normalized growth: 0.999
S. cerevisiae deletion strains, locus YLR027C, strain aat2, stronger effect = lower value
  normalized growth: 0.926
S. cerevisiae deletion strains, locus YLR039C, strain RIC1, stronger effect = lower value
  normalized growth: 0.487 (active)
S. cerevisiae deletion strains, locus YLR058C, strain SHM2, stronger effect = lower value
  normalized growth: 0.995
S. cerevisiae deletion strains, locus YLR102C, strain apc9, stronger effect = lower value
  normalized growth: 1.03
S. cerevisiae deletion strains, locus YLR113W, strain HOG1, stronger effect = lower value
  normalized growth: 1.01
S. cerevisiae deletion strains, locus YLR221C, strain rsa3, stronger effect = lower value
  normalized growth: 0.923
S. cerevisiae deletion strains, locus YLR258W, strain gsy2, stronger effect = lower value
  normalized growth: 0.961
S. cerevisiae deletion strains, locus YLR262C, strain YPT6 (second series), stronger effect = lower value
  normalized growth: 0.456 (active)
S. cerevisiae deletion strains, locus YLR262C, strain YPT6, stronger effect = lower value
  normalized growth: 0.532 (active)
S. cerevisiae deletion strains, locus YLR268W, strain sec22, stronger effect = lower value
  normalized growth: 0.949
S. cerevisiae deletion strains, locus YLR320W, strain mms22, stronger effect = lower value
  normalized growth: 0.646 (active)
S. cerevisiae deletion strains, locus YLR330W, strain CHS5, stronger effect = lower value
  normalized growth: 1.02
S. cerevisiae deletion strains, locus YLR342W, strain FKS1 (second series), stronger effect = lower value
  normalized growth: 0.896
S. cerevisiae deletion strains, locus YLR342W, strain FKS1, stronger effect = lower value
  normalized growth: 0.915
S. cerevisiae deletion strains, locus YLR357W, strain rsc2, stronger effect = lower value
  normalized growth: 1.09
S. cerevisiae deletion strains, locus YLR370C, strain arc18, stronger effect = lower value
  normalized growth: 0.987
S. cerevisiae deletion strains, locus YLR371W, strain rom2, stronger effect = lower value
  normalized growth: 1.02
S. cerevisiae deletion strains, locus YLR384C, strain iki3, stronger effect = lower value
  normalized growth: 0.998
S. cerevisiae deletion strains, locus YLR418C, strain cdc73, stronger effect = lower value
  normalized growth: 0.791 (active)
S. cerevisiae deletion strains, locus YML016C, strain PPZ1, stronger effect = lower value
  normalized growth: 1
S. cerevisiae deletion strains, locus YML032C, strain rad52, stronger effect = lower value
  normalized growth: 0.952
S. cerevisiae deletion strains, locus YML120C, strain ndi1, stronger effect = lower value
  normalized growth: 0.934
S. cerevisiae deletion strains, locus YML124C, strain tub3, stronger effect = lower value
  normalized growth: 1.04
S. cerevisiae deletion strains, locus YMR058W, strain fet3, stronger effect = lower value
  normalized growth: 0.946
S. cerevisiae deletion strains, locus YMR078C, strain ctf18, stronger effect = lower value
  normalized growth: 1.01
S. cerevisiae deletion strains, locus YMR125W, strain sto1, stronger effect = lower value
  normalized growth: 0.988
S. cerevisiae deletion strains, locus YMR129W, stronger effect = lower value
  normalized growth: 0.985
S. cerevisiae deletion strains, locus YMR205C, strain PFK2, stronger effect = lower value
  normalized growth: 0.944
S. cerevisiae deletion strains, locus YMR223W, strain ubp8, stronger effect = lower value
  normalized growth: 0.964
S. cerevisiae deletion strains, locus YMR231W, strain pep5, stronger effect = lower value
  normalized growth: 1
S. cerevisiae deletion strains, locus YMR263W, strain SAP30, stronger effect = lower value
  normalized growth: 0.979
S. cerevisiae deletion strains, locus YMR307W, strain GAS1, stronger effect = lower value
  normalized growth: 1.19
S. cerevisiae deletion strains, locus YNL067W, strain RPL9B, stronger effect = lower value
  normalized growth: 0.935
S. cerevisiae deletion strains, locus YNL071W, strain lat1, stronger effect = lower value
  normalized growth: 0.716 (active)
S. cerevisiae deletion strains, locus YNL128W, strain TEP1, stronger effect = lower value
  normalized growth: 1.01
S. cerevisiae deletion strains, locus YNL153C, strain GIM3, stronger effect = lower value
  normalized growth: 0.948
S. cerevisiae deletion strains, locus YNL183C, strain NPR1, stronger effect = lower value
  normalized growth: 0.866
S. cerevisiae deletion strains, locus YNL209W, strain ssb2, stronger effect = lower value
  normalized growth: 0.983
S. cerevisiae deletion strains, locus YNL233W, strain BNI4, stronger effect = lower value
  normalized growth: 0.93
S. cerevisiae deletion strains, locus YNL248C, strain rpa49, stronger effect = lower value
  normalized growth: 0.899
S. cerevisiae deletion strains, locus YNL250W, strain rad50, stronger effect = lower value
  normalized growth: 1
S. cerevisiae deletion strains, locus YNL271C, strain bni1, stronger effect = lower value
  normalized growth: 1.02
S. cerevisiae deletion strains, locus YNL298W, strain CLA4, stronger effect = lower value
  normalized growth: 0.999
S. cerevisiae deletion strains, locus YNL307C, strain MCK1, stronger effect = lower value
  normalized growth: 0.649 (active)
S. cerevisiae deletion strains, locus YNL322C, strain KRE1 (second series), stronger effect = lower value
  normalized growth: 1.03
S. cerevisiae deletion strains, locus YNL322C, strain KRE1, stronger effect = lower value
  normalized growth: 1.01
S. cerevisiae deletion strains, locus YNR049C, strain mso1, stronger effect = lower value
  normalized growth: 1.01
S. cerevisiae deletion strains, locus YNR052C, strain pop2, stronger effect = lower value
  normalized growth: 0.992
S. cerevisiae deletion strains, locus YOL006C, strain TOP1, stronger effect = lower value
  normalized growth: 0.68
S. cerevisiae deletion strains, locus YOL012C, strain htz1
  normalized growth: 1.1
S. cerevisiae deletion strains, locus YOL147C, strain pex11, stronger effect = lower value
  normalized growth: 1.02
S. cerevisiae deletion strains, locus YOR001W, strain rrp6, stronger effect = lower value
  normalized growth: 0.904
S. cerevisiae deletion strains, locus YOR061W, strain CKA2, stronger effect = lower value
  normalized growth: 0.991
S. cerevisiae deletion strains, locus YOR069W, strain VPS5, stronger effect = lower value
  normalized growth: 1.01
S. cerevisiae deletion strains, locus YOR070C, strain gyp1, stronger effect = lower value
  normalized growth: 0.956
S. cerevisiae deletion strains, locus YOR080W, strain dia2, stronger effect = lower value
  normalized growth: 0.986
S. cerevisiae deletion strains, locus YOR083W, strain WHI5, stronger effect = lower value
  normalized growth: 0.907
S. cerevisiae deletion strains, locus YOR106W, strain vam3, stronger effect = lower value
  normalized growth: 0.927
S. cerevisiae deletion strains, locus YOR136W, strain idh2, stronger effect = lower value
  normalized growth: 1.01
S. cerevisiae deletion strains, locus YOR144C, strain elg1, stronger effect = lower value
  normalized growth: 1.03
S. cerevisiae deletion strains, locus YOR184W, strain ser1, stronger effect = lower value
  normalized growth: 0.75 (active)
S. cerevisiae deletion strains, locus YOR231W, strain MKK1, stronger effect = lower value
  normalized growth: 0.958
S. cerevisiae deletion strains, locus YOR265W, strain rbl2, stronger effect = lower value
  normalized growth: 0.967
S. cerevisiae deletion strains, locus YOR270C, strain vph1, stronger effect = lower value
  normalized growth: 0.783
S. cerevisiae deletion strains, locus YOR290C, strain snf2, stronger effect = lower value
  normalized growth: 0.947
S. cerevisiae deletion strains, locus YOR316C, strain cot1, stronger effect = lower value
  normalized growth: 1.03
S. cerevisiae deletion strains, locus YPL051W, strain arl3, stronger effect = lower value
  normalized growth: 0.903 (active)
S. cerevisiae deletion strains, locus YPL055C, strain LGE1, stronger effect = lower value
  normalized growth: 0.869
S. cerevisiae deletion strains, locus YPL078C, strain atp4, stronger effect = lower value
  normalized growth: 0.898
S. cerevisiae deletion strains, locus YPL106C, strain sse1, stronger effect = lower value
  normalized growth: 1.16 [resistant] (active)
S. cerevisiae deletion strains, locus YPL240C, strain hsp82, stronger effect = lower value
  normalized growth: 1
S. cerevisiae deletion strains, locus YPL241C, strain CIN2, stronger effect = lower value
  normalized growth: 1
S. cerevisiae deletion strains, locus YPL256C, strain CLN2, stronger effect = lower value
  normalized growth: 1.02
S. cerevisiae deletion strains, locus YPR119W, strain clb2, stronger effect = lower value
  normalized growth: 1.02
S. cerevisiae deletion strains, locus YPR141C, strain kar3, stronger effect = lower value
  normalized growth: 1.05
S. cerevisiae deletion strains, locus YPR163C, strain tif3, stronger effect = lower value
  normalized growth: 1.02
S. cerevisiae deletion strains, locus YPR167C, strain met16, stronger effect = lower value
  normalized growth: 1.01
S. cerevisiae deletion strains, strain wtn01, stronger effect = lower value
  normalized growth: 0.948
S. cerevisiae strains, strain wild type, stronger effect = lower value
  normalized growth: 0.962
